Assay results as given in the supplement of paper PMC11577813, “Eurasian spruce bark beetle detects lanierone using a highly expressed specialist odorant receptor, present in several functional sensillum types” (BMC Biology, 2024).
± gives the standard deviation of the averaged measurements.

Test system: lanierone-responsive B-neuron OSN class (ItypOR36)
Experiment: net action potential response of lanierone B-neuron (blank-subtracted) (spikes/s (Hz)); higher = stronger excitation
Settings: 10 µg on filter paper, neuron: B neuron (small spike amplitude)
Experimental: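 Single sensillum recordings from antennal olfactory sensilla of live adult Ips typographus. Each compound was 10 µg in paraffin oil, delivered as a 0.5 s puff. Net response = spikes in the first 0.5 s of response minus the 0.5 s pre-stimulus count, doubled to give Hz, with blank response subtracted. Values are for the small-spike lanierone-responsive B-neuron (putatively expressing ItypOR36), recorded in sensilla co-housing the A-neuron class; N = 1-4, averaged.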

[1] = co-localized A-neuron class: (4S)-cis-verbenol
[2] = co-localized A-neuron class: (5S,7S)-trans-conophthorin
[3] = co-localized A-neuron class: (+)-isopinocamphone
[4] = co-localized A-neuron class: (+)-trans-4-thujanol
[5] = co-localized A-neuron class: ipsdienol
[6] = co-localized A-neuron class: myrcene
[7] = co-localized A-neuron class: p-cymene

Row | SMILES | net action potential response [1] | net action potential response [2] | net action potential response [3] | net action potential response [4] | net action potential response [5] | net action potential response [6] | net action potential response [7]
1 | COc1ccccc1 [Anisole] | -1.33 ± 8.3 | 0 ± 6 | -2.67 ± 2.3 | -2.5 ± 4.1 | 2.67 ± 4.6 | 2 | -3 ± 1.4
2 | CC1=CCC2CC1C2(C)C (stereo not drawn) [(-)-α-Pinene] | -6 ± 4 | -1.33 ± 2.3 | 2 ± 2 | 0 ± 5.7 | -1.33 ± 4.2 | 2 | -5.33 ± 4.6
3 | C=C(C)C1CC=C(C)C(=O)C1 (racemic) [(±)-Carvone] | -1.33 ± 5 | 1.5 ± 2.5 | 2.67 ± 2.3 | 1 ± 2.6 | -4.67 ± 2.3 | 6 | 0 ± 5.3
4 | CC(C)[C@@]12CC[C@@](C)(O)[C@@H]1C2 [(+)-trans-4-Thujanol] | -3.33 ± 4.2 | 0 ± 5.9 | 0.667 ± 1.1 | -6.5 ± 5.5 | -0.667 ± 2.3 | 2 | -1.33 ± 3.1
5 | C[C@@H]1C(=O)C[C@H]2C[C@@H]1C2(C)C [(+)-Isopinocamphone] | -0.667 ± 17 | 1.33 ± 5 | -5.33 ± 3.1 | 1 ± 2.6 | -2 ± 2 | -2 | -0.667 ± 3.1
6 | c1ccc2c(c1)CCO2 [2,3-Dihydrobenzofuran] | 3.33 ± 9.2 | -0.667 ± 4.2 | 0.667 ± 11 | 2.5 ± 3.4 | -3.33 ± 3.1 | -2 | 6 ± 8.7
